This is an account of results in PubChem BioAssay (NCATS).

Active and inactive are the calls of the source. The call rests on the fitted dose curve; in most records, active means well fitted curve in the direction sought with a large enough effect; inconclusive means small, poorly fitted or top-dose-only effect, or another doubt; inactive means no such curve, though single readings can be large or run the other way.

The test in a line: Validation qHTS assay for inhibitors of Activation Induced Cytidine Deaminase (AID): UDG Counterscreen signal (AID 1347427). To be noted: biochemical UDG counterscreen, fluorescence signal; series mostly up to 115 µM. An excerpt: Assay Provider (PI) Patricia Gearhart Ph.D.
National Institute on Aging
National Institute of Health (NIH), Bethesda, MD
Assay Provider (PI) Rahul Kohli Ph.D.
Perelman School of Medicine
University of Pennsylvania, Philadelphia, PA
Activation-Induced Deaminase (AID) is a cytosine deaminase which converts cytosine into uracil within stretches of ssDNA. The presence of uracil in DNA initiates a cascade of mutagenic DNA repair to introduce point mutations and DNA double strand breaks. Specific targeting of AID to the immunoglobulin heavy chain loci (Igh) promotes mutagenesis in the antibody variable region for somatic hypermutation (SHM) or switch regions leading to class switch recombination (CSR). However, AID also plays a role in accumulating unnecessary mutations across the genome. Mis-targeting of AID results in the initiation of tumor development and leads to greater drug resistance among cancer cells when continually expressed. To identify an AID inhibitor, a small molecule library will be screened in collaboration with NCATS core facility at NIH. To confirm biological function, inhibitors will be examined in an in vitro murine B-cell activation assay and subsequent secondary validation screens. Top molecules will be further screened to identify inhibitory efficacy against a wild type primary splenocytes assay. Using these approaches, we hope to identify a small molecule with great efficacy and low toxicity for use as a molecular probe to further characterize AID's intricacies, or even as a therapeutic.
A FRET based analysis of cytosine deamination, was developed to identify potential inhibitors of AID catalytic activity. This screen has two signal output, Read 1 evaluates the AID inhibition response. The second readout (Read 2) evaluates UDG response and is uses as a counterscreen to exclude false positive inhibitors. Inhibition in AID and inactivity in the UDG signal is the desired outcome for this assay.
SEQUENCE No. (e.g., 1, 2, 3, etc.); […] (e.g., Cells, Incubation, Reagent, etc.); VALUE; DESCRIPTION
1a; Reagent; 3 uL; [4/3x] 1 uM AID/2.67 U/mL UDG
1b; Reagent; 3 uL; 2 U/mL UDG
1c; Reagent; 3 uL; 1 uM AID
2a; Compound; 46 nL; Follow-up plates (0.64 uM - 10 mM)
2b; Control; 46 nL; ATA ([…] - 10 mM)
3; Time; 10 min; incubation at room temperature
5; Time; 4 hr; incubation at room temperature
6; Reagent; 4 uL; [2x] 250 mM NaOH
7; Time; 15 sec; centrifuge at 1000 rpm
8; Time; 30 min; incubation at room temperature
9a; Detection; fluorescence (Read 1: AID); EnVision (PerkinElmer) plate reader, 540 excitation and 590 emission filters
9b; Detection; fluorescence (Read 2: UDG); EnVision (PerkinElmer) plate reader, 560 excitation and 665 emission filters
NOTES (numbers refer to sequence above)
1a; Reagents were dispensed in a medium-binding black solid-bottom Greiner plates (789176F) using a BioRptr liquid dispenser. Dispense 3 uL of [4/3x] 1 uM AID (provided by Kohli lab) and [4/3x] 2 U/mL UDG (NEB M0280L) into columns 1, 2, 5 to 48.
1b; Dispense 3 uL of [4/3x] 2 U/mL UDG into column 3.
1c; Dispense 3 uL of [4/3x] 1 uM AID into column 4.
2b; 10 mM Aurintricarboxylic Acid (Sigma A1895) (ATA, 8-point, n = 2, 1:2.5 dilution in column 2) double pin-transferred (Dip Factor = 2) using the Kalypsys (Wako USA) pintool equipped with a 1536 pinhead for a [final] range of 186 nM - 114 uM.
3; Room temperature incubation.
4; Dispense 1 uL of substrate mixture from the Kohli lab [4x] […] DJC20 and [4x] 250 nM DJC23 into columns 1 to 48 .
5; Room temperature incubation.
6; Dispense 4 uL of substrate mixture [2x] 250 mM NaOH into columns 1 to 48.
7; Centrifugation step to remove bubbles.
8; Room temperature incubation
9a; Fluorescence signal (column label AID) was read using the EnVision plate reader. Excitation filter = 540(8) nm, barcode = 311; Emission filter = 590(20) nm, barcode = 217; Mirror = D555, barcode = 405.
9b; Fluorescence signal (column label UDG) was read using the EnVision plate reader. […]
Take `NC(N)=NOCCC(N)C(=O)O` (stereo not given): the result was inactive.

On to `NC(CP(=O)(O)O)C(=O)O` (stereo not given), for which the outcome was inactive.

As for `CC(C)NC(C)Cc1ccc(I)cc1` (stereo not given), the result was inactive.

`COc1cc(C(O)CN)ccc1O` (stereo not given): the result was inactive.

Regarding `NCCc1c[nH]c2ccc(O)cc12`, the molecule was classed as inactive.

Turning to `CC(=O)NCCc1c[nH]c2ccccc12`, the result was inactive.

With `CNCCc1ccc(O)c(O)c1`, the result was inactive.

`c1ccc(CCCN2CCN(CCOC(c3ccccc3)c3ccccc3)CC2)cc1`: the call was inactive.

For the molecule `C[C@@H]1O[C@H](C[N+](C)(C)C)C[C@H]1O`, the result was inactive.

Take `CC(C)Oc1cccnc1N(C)C1CCN(Cc2ccccc2)CC1`: the result was inactive.

For `CNCCc1c[nH]c2ccc(O)cc12`, the call was inactive.

`CN1C2CCC1CC(OC(=O)c1cc(Cl)cc(Cl)c1)C2` (stereo not given): the molecule was classed as inactive.

Regarding `C#CCOC(=O)C1=CCCN(C)C1`, the call was inactive.

For `NC1CC1c1ccccc1` (stereo not given), the result was inactive.

In the case of `C[N+]1(C)C2CCC1CC(OC(=O)C(CO)c1ccccc1)C2` (stereo not given), the molecule was classed as inactive.

Take `CC[C@@]1(O)C(=O)OCc2c1cc1n(c2=O)Cc2cc3ccccc3nc2-1`: the outcome was inactive.

In the case of `Cc1nccc2c1[nH]c1ccccc12`, the molecule was classed as inactive.

On to `NCc1cc(=O)[nH]o1`, for which the result was inactive.

As for `CC(=O)[C@H]1CCC2C3CC[C@H]4C[C@H](O)CC[C@]4(C)C3CC[C@@]21C` (stereo not given in full), the call was inactive.

As to `C[C@@H](N)Cc1cnc[nH]1`, the call was inactive.

Take `CC[C@@H](C(N)=O)N1CCCC1=O`: the result was inactive.

As to `NCCc1c[nH]c2ccccc12`, the molecule was called inactive.

For the molecule `NC(CCP(=O)(O)O)C(=O)O` (stereo not given), the call was inactive.

On to `CC1=NN=C(c2ccc(N)cc2)c2cc3c(cc2C1)OCO3`, for which the call was inactive.

As to `CS(=N)(=O)CC[C@H](N)C(=O)O` (stereo not given in full), the molecule was classed as inactive.

As for `O=C(O)CC[N+](=O)[O-]`, the result was inactive.

With `NC1CCc2cc(O)c(O)cc2C1` (stereo not given), the call was inactive.

For `O=C(O)[C@@H]1CCN1`, the result was inactive.

Turning to `Clc1cnc(Oc2ccc(Oc3ncc(Cl)cc3Cl)cc2)c(Cl)c1`, the molecule was called inactive.

Turning to `CCCN1CCC[C@H](c2cccc(O)c2)C1`, the outcome was inactive.

As for `O=C(O)Cc1cnc[nH]1`, the call was inactive.

For the molecule `COC(=O)[C@@H](N)CCCN=C(N)N[N+](=O)[O-]`, the call was inactive.

`CCCN(CCC)[C@@H]1CCc2ccc(O)cc2C1`: the molecule was called inactive.

Take `C=CCN1CC[C@]23CCCCC2[C@H]1Cc1ccc(O)cc13` (stereo not given in full): the result was inactive.

For the molecule `CCCN1CCO[C@@H]2c3cc(O)ccc3OC[C@H]21`, the outcome was inactive.

For the molecule `O=C1CCCN1CC#CCN1CCCC1`, the molecule was called inactive.

For the molecule `Oc1ccc2c3c1O[C@H]1c4[nH]c5c(c4C[C@@]4(O)[C@@H](C2)N(CC2CC2)CC[C@]314)C[C@@]1(O)[C@H]2Cc3ccc(O)c4c3[C@@]1(CCN2CC1CC1)[C@H]5O4`, the molecule was called inactive.

As to `NC(=NCCC[C@H](N)C(=O)O)N[N+](=O)[O-]`, the result was inactive.

In the case of `O=C(Cc1ccc(Cl)c(Cl)c1)N1CCCCC1CN1CCCC1` (stereo not given), the molecule was classed as inactive.

Consider `O=C(N[C@H]1CN2CCC1CC2)c1ccc(Cl)cc1`, for which the outcome was inactive.
